Data published in PubChem BioAssay.
Records with an inconclusive call do not appear. The source made the active and inactive calls. Unless noted, no stated cut-off is given here; in the data, active means response above about 15%; inactive means the rest.

Experiments:
[1] = rapamycin-like changes in RPL19A-GFP expression – cell-based, S. cerevisiae, multiplex flow cytometry, primary screen (AID 1862; in the data active means percent of DMSO control GFP below about 86%;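 further: lower values mimic rapamycin by blocking the RPL19A rise seen in DMSO cells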); settings: S. cerevisiae RPL19A-GFP strain, flow cytometry fluorescence, 3 h; at 10 µM; stronger effect = lower value
[2] = TOR pathway GLN3 branch reporter MEP2-GFP changes – S. cerevisiae, multiplex flow cytometry, primary screen (AID 1867;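 active means GFP response, as percent of the DMSO control, above the screen-wide mean plus 3 SD, about 139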;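 further: median GFP channel fluorescence of barcode-gated MEP2-GFP cells measured by flow cytometry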); settings: S. cerevisiae MEP2-GFP strain, 3 h, at 10 µM, stronger effect = higher value, 100% means same as DMSO wells
[3] = TOR pathway RTG branch CIT2 reporter changes – S. cerevisiae, GFP fusion, multiplex flow cytometry, primary screen (AID 1870;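 active means percent response above a set limit, the screen-wide mean plus 3 SD, cut at about 130% in these data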;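 further: barcoded CIT2-GFP strain pooled with four other GFP strains with rapamycin as positive control; median GFP fluorescence per well over plate mean of DMSO wells so 100% = DMSO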); settings: S. cerevisiae CIT2-GFP expression, 3 h, at 10 µM, stronger effect = higher value
[4] = TOR pathway LAP4-GFP level changes – S. cerevisiae, multiplex flow cytometry, primary screen (AID 1873;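 active means GFP signal, as percent of the solvent control, above the screen mean plus 3 SD, about 149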); settings: S. cerevisiae LAP4-GFP expression, 3 h, at 10 µM, stronger effect = higher value
[5] = yeast AGP1-GFP level changes, GLN3 branch – cell-based, multiplex flow cytometry, S. cerevisiae, primary screen (AID 1887;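 active means GFP signal above the screen-wide mean plus 3 SD, that is over about 124.5% of the solvent control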;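 further: AGP1-GFP fusion strain of S. cerevisiae within a five-strain barcoded multiplex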); settings: 3 h, at 10 µM, stronger effect = higher value
[6] = reduced mouse 2C T cell binding to pMHC/ICAM-1 vesicles – MLPCN validation set, flow cytometry, LFA-1/ICAM-1 modulator project, pilot screen (AID 2523;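 active means response below a set limit, under 55% cells CD8-positive and vesicle-bound, and CD8 cells' 90th-percentile brightness under 279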;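 on vesicle binding response: mean PE anti-B7-1 fluorescence of CD8+ cells relative to row control; 100% = QL9-loaded vesicles with DMSO vehicle in the same plate row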); settings: 2C mouse CD8+ T cells, at 7 µM, stronger effect = lower value; double positive events: measured here: CD8+/vesicle+ event percentage
[7] = molecular target: Integrin beta-1 (Homo sapiens) + Integrin alpha-4 (Homo sapiens) (UniProt P13612+P05556); experiment: alpha4beta1 integrin LIBS antibody binding reduction – U937 cells, HUTS-21 mAb, flow cytometry, validation set, VLA-4 allosteric modulator project, pilot screen (AID 2674;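 active means inhibition above 50%, about 3 SD of the validation set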;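 further: antibody binding induced by the VLA-4 ligand LDV present at three times its Kd; 0% = LDV ligand with antibody and no compound and 100% = antibody without LDV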); settings: HUTS-21 LIBS mAb binding, at 6.7 µM, stronger effect = higher value, binding induced by LDV ligand
[8] = calorie-restriction mimetic ROS inhibitors, yeast – validation compound set, pilot screen (AID 2706;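 active means superoxide response below 65% of plate, a cut near 3 SD across the whole screen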;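 further: yeast exposed to compound for one week at 30 degrees C before staining; 100% = mean of all compound wells on the same plate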); settings: S. cerevisiae aging, superoxide DHE fluorescence; at 10 µM; stronger effect = lower value
[9] = molecular target: Beta-adrenergic receptor kinase 1 (Homo sapiens) (UniProt P25098); experiment: GRK2 binders displacing RNA aptamer, biochemical, validation, human GRK2, bead flow cytometry (AID 488806;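 active means aptamer binding inhibition above 30%, about 3 SD of noise from non-fluorescent compounds; inactive means inhibition at or below 30%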); settings: bead-bound GRK2, FAM-aptamer displacement, at 10 µM, stronger effect = higher value
[10] = molecular target: Beta-2 adrenergic receptor (Homo sapiens) (UniProt P07550); experiment: agonist-induced loss of surface beta2AR – cell-based, FAP fluorogen, flow cytometry, validation set, pilot screen (AID 504459;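 active means percent response above 42, roughly 3 SD of non-fluorescent test compounds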;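 further: agonist-driven loss of surface beta2AR via internalization measured by FAP dye flow cytometry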); settings: Am2.2-beta2AR cells, at 10 µM, stronger effect = higher value
[11] = molecular target: AP-2 complex subunit beta (Homo sapiens) (UniProt P63010); experiment: beta-arrestin/AP2 interaction blockers – biochemical, validation set, GST-AP2 beads, flow cytometry, pilot screen (AID 504541;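 active means inhibition above 54%, about 3 SD of non-fluorescent compounds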;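 further: AP2 carries R879A mutation and is captured from E. coli lysate; bead-bound FITC arrestin peptide fluorescence measuring arrestin peptide binding to AP2; 0% = DMSO wells and 100% = excess unlabeled arrestin peptide control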); settings: FITC arrestin peptide, at 10 µM, stronger effect = higher value, AP2 beta2 appendage fragment, R879A mutant
[12] = cytosolic pH regulators acting via V-ATPase – S. cerevisiae, pHLuorin, HTS validation (AID 504600); settings: V-ATPase proton transport, at 10 µM, stronger effect = higher value;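 further: plate controls were DMSO for no effect and reference compound for full effect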
[13] = test system: anti-desmoglein-3 scFv antibody binding to human DSG3; experiment: blockers of pathogenic pemphigus antibody–desmoglein-3 binding – biochemical, validation compound set, bead-based, flow cytometry, pilot screen (AID 588368;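 active means binding below the plate cutoff, the plate median minus 3 SD, with a reading above zero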;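 further: signal is the median channel fluorescence of bead-bound GFP antibody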); settings: Protein G beads, DSG3-Fc, scFv-GFP binding, at 10 µM, stronger effect = lower value
[14] = Nile Red efflux blockade in pump-expressing yeast – validation compound set, multiplex, phenotypic, pilot screen (AID 588506;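 active means efflux inhibition above 0.42, the validation set average plus 4 SD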;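 further: Nile Red retained in cells so higher fluorescence means more efflux inhibition; 0 = negative control wells and 1 = enniatin B 25 µM full block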); settings: S. cerevisiae pump-expressing triplex, Nile Red efflux flow cytometry; at 10 µM; stronger effect = higher value; the pumps come from Candida albicans
[15] = molecular target: ATP-binding cassette sub-family B member 6 (Homo sapiens) (UniProt Q9NP58); experiment: blockers of ABCB6-driven porphyrin uptake – K562-ABCB6 cells, flow cytometry, validation set, pilot screen (AID 588550;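 active means inhibition above the screen-wide mean plus 3 SD, about 51%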;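 further: 0% = DMSO wells and 100% = benzethonium chloride 70 µM positive control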); settings: K562-ABCB6 porphyrin accumulation, 1 h, at 10 µM, stronger effect = higher value
[16] = AML differentiation inducers, ER-HoxA9 marrow cells – cell-based, GFP/MAC1 double positive, flow cytometry, validation set, primary screen (AID 588685;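 active means differentiation response of at least 50%, scaled between solvent and reference control, from cells with both markers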;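 further: compound exposure lasts four days before antibody staining and flow analysis; 0% = DMSO wells and 100% = 5 µM fulvestrant positive control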); settings: stronger effect = higher value, normalized: vehicle 0, fulvestrant 100

Chain of AP-2 complex subunit beta (Homo sapiens) (P63010 whole entry, looked up, the tested form may be a part, one chain of several): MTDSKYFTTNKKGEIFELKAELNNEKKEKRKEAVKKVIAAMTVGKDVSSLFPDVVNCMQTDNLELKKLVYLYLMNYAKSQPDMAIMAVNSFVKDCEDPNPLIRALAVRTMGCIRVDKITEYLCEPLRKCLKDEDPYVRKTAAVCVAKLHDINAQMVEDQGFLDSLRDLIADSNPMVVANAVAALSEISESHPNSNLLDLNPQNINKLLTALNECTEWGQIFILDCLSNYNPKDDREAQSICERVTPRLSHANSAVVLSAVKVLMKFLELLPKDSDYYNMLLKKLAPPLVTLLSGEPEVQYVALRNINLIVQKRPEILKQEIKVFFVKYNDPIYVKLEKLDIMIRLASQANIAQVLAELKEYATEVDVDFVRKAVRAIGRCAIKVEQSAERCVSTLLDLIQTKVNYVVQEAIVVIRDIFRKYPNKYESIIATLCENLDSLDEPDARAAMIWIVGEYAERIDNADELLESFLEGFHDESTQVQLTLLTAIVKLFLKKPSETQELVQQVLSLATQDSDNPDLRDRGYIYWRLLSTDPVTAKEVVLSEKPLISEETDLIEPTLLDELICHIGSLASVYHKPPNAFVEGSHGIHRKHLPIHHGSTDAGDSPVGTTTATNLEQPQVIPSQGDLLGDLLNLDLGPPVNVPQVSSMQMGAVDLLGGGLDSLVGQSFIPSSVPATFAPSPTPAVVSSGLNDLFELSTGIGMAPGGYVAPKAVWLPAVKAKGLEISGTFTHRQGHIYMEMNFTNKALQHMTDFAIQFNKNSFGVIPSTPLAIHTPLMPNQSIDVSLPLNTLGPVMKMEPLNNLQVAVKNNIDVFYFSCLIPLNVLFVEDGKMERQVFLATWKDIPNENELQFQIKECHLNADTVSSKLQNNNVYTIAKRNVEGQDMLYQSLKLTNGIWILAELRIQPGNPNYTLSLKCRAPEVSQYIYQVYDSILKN
Chain of Integrin beta-1 (Homo sapiens) + Integrin alpha-4 (Homo sapiens) (P05556 whole entry, looked up): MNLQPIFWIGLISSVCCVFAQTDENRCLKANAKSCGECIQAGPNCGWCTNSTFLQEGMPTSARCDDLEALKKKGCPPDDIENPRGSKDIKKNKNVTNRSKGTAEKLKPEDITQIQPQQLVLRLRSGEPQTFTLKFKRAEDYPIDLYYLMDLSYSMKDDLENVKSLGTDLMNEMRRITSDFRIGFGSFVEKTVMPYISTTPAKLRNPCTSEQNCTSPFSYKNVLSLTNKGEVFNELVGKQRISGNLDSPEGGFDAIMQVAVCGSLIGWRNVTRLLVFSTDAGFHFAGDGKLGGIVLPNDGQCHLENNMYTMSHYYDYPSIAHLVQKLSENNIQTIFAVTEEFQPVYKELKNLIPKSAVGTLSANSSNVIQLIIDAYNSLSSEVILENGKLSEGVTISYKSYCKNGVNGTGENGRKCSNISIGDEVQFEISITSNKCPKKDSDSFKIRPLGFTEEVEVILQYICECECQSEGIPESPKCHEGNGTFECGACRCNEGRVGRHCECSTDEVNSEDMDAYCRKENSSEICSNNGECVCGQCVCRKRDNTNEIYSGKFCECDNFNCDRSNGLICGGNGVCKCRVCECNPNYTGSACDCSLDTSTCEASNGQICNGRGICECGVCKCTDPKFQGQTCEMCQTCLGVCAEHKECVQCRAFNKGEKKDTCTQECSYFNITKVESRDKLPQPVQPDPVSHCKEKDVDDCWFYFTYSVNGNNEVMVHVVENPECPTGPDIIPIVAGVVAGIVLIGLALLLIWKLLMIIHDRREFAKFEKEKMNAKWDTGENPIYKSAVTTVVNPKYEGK
Chain of Integrin beta-1 (Homo sapiens) + Integrin alpha-4 (Homo sapiens) (P13612 whole entry, looked up): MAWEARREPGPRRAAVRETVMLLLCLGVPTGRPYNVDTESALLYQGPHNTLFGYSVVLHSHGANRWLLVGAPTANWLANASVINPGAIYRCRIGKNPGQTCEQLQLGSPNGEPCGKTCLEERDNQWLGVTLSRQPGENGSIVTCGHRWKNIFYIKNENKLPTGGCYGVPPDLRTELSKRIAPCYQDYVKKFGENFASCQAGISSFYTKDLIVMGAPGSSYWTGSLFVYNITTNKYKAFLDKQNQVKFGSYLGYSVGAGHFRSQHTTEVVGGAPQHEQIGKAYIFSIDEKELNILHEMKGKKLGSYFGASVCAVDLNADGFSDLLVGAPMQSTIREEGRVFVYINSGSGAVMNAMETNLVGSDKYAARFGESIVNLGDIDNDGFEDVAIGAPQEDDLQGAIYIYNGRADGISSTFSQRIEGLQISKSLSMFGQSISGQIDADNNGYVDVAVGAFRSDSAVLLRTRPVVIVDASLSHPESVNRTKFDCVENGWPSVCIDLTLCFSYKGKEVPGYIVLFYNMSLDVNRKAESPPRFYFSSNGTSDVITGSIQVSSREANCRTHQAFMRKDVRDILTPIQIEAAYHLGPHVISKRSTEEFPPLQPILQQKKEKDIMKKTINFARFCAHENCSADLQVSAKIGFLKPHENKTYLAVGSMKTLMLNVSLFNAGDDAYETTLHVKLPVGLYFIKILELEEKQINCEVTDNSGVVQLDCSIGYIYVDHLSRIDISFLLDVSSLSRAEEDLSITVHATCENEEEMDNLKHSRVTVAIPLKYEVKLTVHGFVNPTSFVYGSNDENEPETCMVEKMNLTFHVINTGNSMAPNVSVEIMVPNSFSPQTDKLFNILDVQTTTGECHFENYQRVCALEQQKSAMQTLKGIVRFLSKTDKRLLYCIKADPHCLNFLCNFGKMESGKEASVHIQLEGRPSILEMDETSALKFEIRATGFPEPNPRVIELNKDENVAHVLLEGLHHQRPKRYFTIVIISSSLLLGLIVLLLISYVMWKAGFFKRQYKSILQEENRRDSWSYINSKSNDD
Chain of ATP-binding cassette sub-family B member 6 (Homo sapiens) (Q9NP58 whole entry, looked up): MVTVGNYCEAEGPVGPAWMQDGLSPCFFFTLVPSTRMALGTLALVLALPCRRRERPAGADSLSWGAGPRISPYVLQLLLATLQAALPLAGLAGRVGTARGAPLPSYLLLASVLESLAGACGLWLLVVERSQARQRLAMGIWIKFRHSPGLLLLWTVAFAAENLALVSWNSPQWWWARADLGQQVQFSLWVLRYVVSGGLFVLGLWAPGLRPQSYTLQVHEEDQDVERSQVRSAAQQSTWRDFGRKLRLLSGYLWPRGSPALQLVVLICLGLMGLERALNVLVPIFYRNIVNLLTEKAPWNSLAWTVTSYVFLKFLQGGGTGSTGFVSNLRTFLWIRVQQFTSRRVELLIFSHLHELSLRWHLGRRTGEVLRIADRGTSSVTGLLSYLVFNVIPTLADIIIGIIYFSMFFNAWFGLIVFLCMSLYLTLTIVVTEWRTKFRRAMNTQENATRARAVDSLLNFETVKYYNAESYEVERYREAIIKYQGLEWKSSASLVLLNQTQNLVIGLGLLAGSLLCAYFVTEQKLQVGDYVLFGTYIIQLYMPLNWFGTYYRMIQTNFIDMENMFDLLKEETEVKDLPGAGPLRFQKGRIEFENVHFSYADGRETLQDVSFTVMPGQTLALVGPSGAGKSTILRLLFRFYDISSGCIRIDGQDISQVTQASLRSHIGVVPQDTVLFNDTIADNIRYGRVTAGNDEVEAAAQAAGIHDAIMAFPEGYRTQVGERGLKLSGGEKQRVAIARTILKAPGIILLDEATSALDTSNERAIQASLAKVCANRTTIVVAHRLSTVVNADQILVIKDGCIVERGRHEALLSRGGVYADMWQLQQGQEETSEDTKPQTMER
Chain of Beta-adrenergic receptor kinase 1 (Homo sapiens) (P25098 whole entry, looked up): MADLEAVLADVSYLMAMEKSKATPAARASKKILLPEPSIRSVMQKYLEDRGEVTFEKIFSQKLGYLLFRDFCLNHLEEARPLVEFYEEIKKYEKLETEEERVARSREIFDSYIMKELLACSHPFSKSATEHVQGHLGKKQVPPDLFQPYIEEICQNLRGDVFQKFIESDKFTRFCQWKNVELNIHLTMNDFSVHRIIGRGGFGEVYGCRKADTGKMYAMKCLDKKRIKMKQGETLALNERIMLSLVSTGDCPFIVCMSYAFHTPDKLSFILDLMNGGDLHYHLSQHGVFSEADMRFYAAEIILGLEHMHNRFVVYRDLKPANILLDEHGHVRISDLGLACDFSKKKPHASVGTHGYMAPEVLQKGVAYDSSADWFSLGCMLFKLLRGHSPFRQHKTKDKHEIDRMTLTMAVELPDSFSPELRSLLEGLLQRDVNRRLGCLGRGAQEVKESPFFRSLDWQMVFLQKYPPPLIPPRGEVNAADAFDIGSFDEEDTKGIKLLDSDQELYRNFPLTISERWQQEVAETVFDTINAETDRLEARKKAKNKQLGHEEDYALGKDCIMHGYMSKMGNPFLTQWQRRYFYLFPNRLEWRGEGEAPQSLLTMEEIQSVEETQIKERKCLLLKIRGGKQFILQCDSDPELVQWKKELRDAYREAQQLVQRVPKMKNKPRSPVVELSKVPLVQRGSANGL
Chain of Beta-2 adrenergic receptor (Homo sapiens) (P07550 whole entry, looked up): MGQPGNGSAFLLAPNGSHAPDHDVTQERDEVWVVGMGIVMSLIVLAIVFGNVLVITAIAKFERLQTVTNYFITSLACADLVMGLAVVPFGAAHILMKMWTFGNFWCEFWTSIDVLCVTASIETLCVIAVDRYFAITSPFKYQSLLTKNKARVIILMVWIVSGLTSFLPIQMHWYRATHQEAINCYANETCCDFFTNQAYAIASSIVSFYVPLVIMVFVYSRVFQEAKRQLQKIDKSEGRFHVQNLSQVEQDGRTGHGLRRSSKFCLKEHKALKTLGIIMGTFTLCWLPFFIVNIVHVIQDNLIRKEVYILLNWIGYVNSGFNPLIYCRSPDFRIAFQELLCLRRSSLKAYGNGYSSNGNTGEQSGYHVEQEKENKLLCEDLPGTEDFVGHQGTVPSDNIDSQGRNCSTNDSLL

SMILES | percent of DMSO control GFP [1] | GFP response vs DMSO [2] | percent response of DMSO control [3] | GFP response vs DMSO [4] | GFP response, % of DMSO [5] | double positive events [6] [%] | vesicle binding response [6] | inhibition [7] | superoxide response (% of plate) [8] | aptamer binding inhibition [9] | response [10] | inhibition [11] | response [12] | binding (% of control) [13] | efflux inhibition (fraction of control) [14] | inhibition [15] | differentiation response [16]
CCC(C)NCCOCCOc1ccc(Cl)cc1Br (stereo not given) | 103% (inactive) | 102% (inactive) | 102% (inactive) | 100% (inactive) | 103% (inactive) | 61.4 | 142% (inactive) | 0.25% (inactive) | 98% (inactive) | -7% (inactive) | -3.72% (inactive) | 57.1% (active) | -10.6% (inactive) | 95.8% (inactive) | -0.16 (inactive) | -14% (inactive) | -4.57% (inactive)
COc1cc2c(cc1OC)CN(Cc1ccc(C)s1)CC2 | 102% (inactive) | 106% (inactive) | 105% (inactive) | 88.1% (inactive) | 98% (inactive) | 64.1 | 349% (inactive) | -13.9% (inactive) | 103% (inactive) | 4% (inactive) | -7.1% (inactive) | 14.8% (inactive) | -3% (inactive) | 101% (inactive) | 0.05 (inactive) | 4% (inactive) | 2.2% (inactive)
CC(CCCC(C)(C)O)NC(=O)c1ccc(OC2CCN(C(=O)C3CC3)CC2)cc1 (stereo not given) | 102% (inactive) | 96.3% (inactive) | 98.6% (inactive) | 108% (inactive) | 99.8% (inactive) | 60.9 | 200% (inactive) | 20.1% (inactive) | 97.8% (inactive) | 1% (inactive) | -15.1% (inactive) | 10.3% (inactive) | -0.73% (inactive) | 101% (inactive) | 0.08 (inactive) | 3% (inactive) | -12% (inactive)
Cc1ccc(/C(=C\CN2CCCC2)c2ccccn2)cc1 | 107% (inactive) | 104% (inactive) | 108% (inactive) | 88.2% (inactive) | 100% (inactive) | 57.7 | 146% (inactive) | 12.3% (inactive) | 106% (inactive) | 1% (inactive) | 7.2% (inactive) | -9.23% (inactive) | 0.97% (inactive) | 108% (inactive) | 0.01 (inactive) | -16% (inactive) | -19.2% (inactive)
c1cnc(N2CCN(Cc3ccc4c(c3)OCO4)CC2)nc1 | 101% (inactive) | 101% (inactive) | 102% (inactive) | 97% (inactive) | 103% (inactive) | 73.9 | 330% (inactive) | 2.93% (inactive) | 103% (inactive) | -1% (inactive) | 2.78% (inactive) | 2.85% (inactive) | 0.81% (inactive) | 105% (inactive) | 0.235 (inactive) | 2% (inactive) | -13.3% (inactive)
Cc1cc(-c2nn(-c3ccccc3F)cc2CN2CCCC(O)C2)c(C)s1 (stereo not given) | 97.6% (inactive) | 101% (inactive) | 97.7% (inactive) | 117% (inactive) | 107% (inactive) | 56.6 | 148% (inactive) | 5.69% (inactive) | 84.2% (inactive) | -2% (inactive) | -40.3% (inactive) | -12.6% (inactive) | -5.22% (inactive) | 103% (inactive) | -0.04 (inactive) | 0% (inactive) | -13.9% (inactive)
O=C(/C=C/Sc1ccccc1)c1ccccc1 | 106% (inactive) | 101% (inactive) | 100% (inactive) | 112% (inactive) | 94.6% (inactive) | 63.9 | 263% (inactive) | -15% (inactive) | 109% (inactive) | -1% (inactive) | 28.9% (inactive) | 14.1% (inactive) | -5.17% (inactive) | 103% (inactive) | -0.01 (inactive) | -13% (inactive) | 37.4% (inactive)
COc1ccc(C2C(C#N)=C(N)Oc3cc(C)[nH]c(=O)c32)c(OC)c1OC (stereo not given) | 88.2% (inactive) | 117% (inactive) | 92.6% (inactive) | 78.1% (inactive) | 97% (inactive) | 63.8 | 168% (inactive) | 14.2% (inactive) | 97.7% (inactive) | 4% (inactive) | -4.98% (inactive) | -3.85% (inactive) | -1.92% (inactive) | 109% (inactive) | 0.16 (inactive) | 10% (inactive) | 0% (inactive)
COC(=O)c1ccc2c(c1)C(=O)/C(=C/c1ccc(O)cc1)O2 | 95.4% (inactive) | 109% (inactive) | 92% (inactive) | 111% (inactive) | 95.5% (inactive) | 59 | 90.4% (inactive) | -8.62% (inactive) | 102% (inactive) | 2% (inactive) | -5.34% (inactive) | 6.94% (inactive) | -1.86% (inactive) | 100% (inactive) | 0.19 (inactive) | 2% (inactive) | -26.4% (inactive)
CC[C@H](C)C(=O)O[C@H]1C[C@@H](C)C=C2C=C[C@H](C)[C@H](CC[C@@H]3C[C@@H](O)CC(=O)O3)[C@H]21 | 107% (inactive) | 108% (inactive) | 103% (inactive) | 97% (inactive) | 95.8% (inactive) | 64.6 | 126% (inactive) | -5.11% (inactive) | 93.1% (inactive) | 2% (inactive) | 1.87% (inactive) | 49.7% (inactive) | -9.69% (inactive) | 109% (inactive) | 0.28 (inactive) | 0% (inactive) | -11.9% (inactive)
